Assay results taken from PubChem BioAssay (NCI).
About 79,000 compounds went through this panel and 15% of them were active in at least one assay; those are over-represented in the sample as a whole. Cut-off read from the data, not from the text of the source: active = growth inhibition above about 70%; inactive = the rest.

Assays:
[1] = NCI Yeast Anticancer Drug Screen. Data for the rad50 strain (AID 155);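 note: 0% = growth of vehicle-only cultures of the same strain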; conditions: S. cerevisiae rad50 strain growth inhibition; at 50.0 µM; stronger effect = higher value
Procedure, shortened: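 Compounds were tested on a yeast strain with an engineered DNA damage repair alteration; the reported value is growth inhibition normalised to vehicle treatment.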

[2] = NCI Yeast Anticancer Drug Screen. Data for the mec2-1 strain (AID 157); conditions: S. cerevisiae mec2-1 strain, at 50.0 µM, stronger effect = higher value
Procedure, shortened: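 Using mec2-1 yeast: add compound, measure growth, express inhibition versus vehicle-treated cultures.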

[3] = NCI Yeast Anticancer Drug Screen. Data for the sgs1 mgt1 strain (AID 161);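 note: 0% = growth of cultures given vehicle only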; conditions: S. cerevisiae sgs1 mgt1 strain, at 50.0 µM, stronger effect = higher value
Procedure, shortened: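 Compounds are added to genetically altered yeast, and growth is compared with cultures given vehicle alone to give percent inhibition.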

[4] = NCI Yeast Anticancer Drug Screen. Data for the cln2 rad14 strain (AID 165);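 note: 0% = growth equal to vehicle treated cultures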; conditions: S. cerevisiae cln2 rad14 strain, at 50.0 µM, stronger effect = higher value
Procedure, shortened: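 Yeast strain cln2 rad14, bearing defects in cell cycle control and DNA repair, serves as the test system; values reflect growth inhibition compared with vehicle.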

[5] = NCI Yeast Anticancer Drug Screen. Data for the bub3 strain (AID 167); conditions: S. cerevisiae bub3 mutant strain, at 50.0 µM, stronger effect = higher value
Procedure, shortened: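 Growth of a checkpoint-deficient yeast mutant is measured after compound exposure. Values represent inhibition relative to vehicle.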

[6] = NCI Yeast Anticancer Drug Screen. Data for the mlh1 rad18 strain (AID 175); conditions: S. cerevisiae mlh1 rad18 strain growth inhibition; at 50.0 µM; stronger effect = higher value
Procedure, shortened: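 Steps: expose repair-defective yeast to compound; measure growth; express inhibition against vehicle-treated controls.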

Measured: growth inhibition

CN1CCS(=O)(=O)NC(Cc2ccccc2)C(=O)N2CCCC2C1=O (stereo unspecified)
inactive: [1] -6.5% | [2] -13.2% | [3] -4.5% | [4] 29.6% | [5] -11.7% | [6] -8.5%

COC1NC(=O)Oc2ccccc21 (stereo unspecified)
inactive: [1] -6.25% | [2] 29.5% | [3] -8.95% | [4] -3.3% | [5] -12.5% | [6] -19.4%

Cc1ccc(S(=O)(=O)N/N=C/c2cc([N+](=O)[O-])cc(I)c2O)cc1
inactive: [1] 2.35% | [2] -3.6% | [3] -4.5% | [4] -50.4% | [5] -10.6% | [6] 4.2%

CC(C)=Nn1cnc2nccnc2c1=O
inactive: [1] 2.55% | [2] -6.05% | [3] -14.2% | [4] -40% | [5] -13.3% | [6] -1.6%

Cc1ccc(S(=O)(=O)OCC2CCC(=O)N2)cc1 (stereo unspecified)
inactive: [1] 20.4% | [2] -13.2% | [3] 0.5% | [4] -3.15% | [5] -3.9% | [6] 27.1%

O=C1Nc2ccccc2C12OCCS2 (stereo unspecified)
inactive: [1] -4.1% | [2] 25.2% | [3] 17.2% | [4] -7.4% | [5] 5.25% | [6] 7.25%

O=S(=O)(O)c1cccc(/C(=N\Nc2ccccn2)c2ccccn2)c1
inactive: [1] 44% | [2] 25.9% | [3] 59.8% | [4] 40.5% | [5] 51.5% | [6] 45.4%

CC(=O)Nc1ccc(O)c([N+](=O)[O-])c1
inactive: [1] 3.1% | [2] 3.3% | [3] 3.3% | [4] -36% | [5] -9.15% | [6] -11.4%

CC/C(=C\c1ccccc1O)c1ccncc1
inactive: [1] 2.2% | [2] -8.5% | [3] 2.5% | [4] 1.85% | [5] 23.1% | [6] -0.65%

Nc1nnnn1C(=O)NCCCl
inactive: [1] -6.55% | [2] 0.6% | [3] -6.45% | [4] -24.8% | [5] -20.4% | [6] -5.25%

c1ccc2c(-c3nn[nH]n3)nccc2c1
inactive: [1] 11.6% | [2] -16.2% | [3] -6.5% | [4] -16.9% | [5] -19.9% | [6] -10.9%

CN(C)N=Nc1cccc(Cl)c1
inactive: [1] 25.9% | [2] 0.6% | [3] 10.3% | [4] 16.2% | [5] 8.8% | [6] 14.2%

COc1cc(C2C3=C(COC3=O)Oc3cc4c(cc32)OCO4)cc(OC)c1OC(C)=O (stereo unspecified)
inactive: [1] -15.5% | [2] -22.9% | [3] 1.55% | [4] 16.1% | [5] -8.3% | [6] -2.5%

CN(C)C(=S)/N=C1\SCS(=O)(=O)N1C
inactive: [1] 14.2% | [2] 6.55% | [3] -6% | [4] 7.7% | [5] -6.6% | [6] 9.15%

c1c[nH]c(C2Nc3ccccc3CO2)c1 (stereo unspecified)
inactive: [1] -11.4% | [2] -13.2% | [3] -18.9% | [4] -22.6% | [5] 1.3% | [6] 9.85%

Nc1ccccc1Sc1ccc(C(=O)O)cc1[N+](=O)[O-]
inactive: [1] 19.6% | [2] 20.2% | [3] 7.75% | [4] -3.55% | [5] 22.2% | [6] -6.5%

C/C=C(\CC)C(C#N)O[Si](C)(C)C (stereo unspecified)
inactive: [1] 13.2% | [2] 4.4% | [3] 1.45% | [4] 6.5% | [5] 10% | [6] -24.6%

CCc1c(CO)cnc(C)c1OP(=O)(O)O
inactive: [1] -33.5% | [2] -39.5% | [3] -18.1% | [4] 3.65% | [5] -39.6% | [6] -22.6%

CCOC(=O)C(C(=O)CC)C(=O)OCC
inactive: [1] 14.3% | [2] 11.3% | [3] 16.2% | [4] 7.65% | [5] 14.2% | [6] 13.4%

Cc1ccc(S(=O)(=O)NN=C2CCCCCCCCCCC2)cc1
inactive: [1] -8.35% | [2] -21.4% | [3] -7.75% | [4] 7.45% | [5] 9.05% | [6] -1.8%

Cn1c2ccccc2c(=O)c2cc(NC(=O)CCCCCCCC(=O)Nc3ccc4c(c3)c(=O)c3ccccc3n4C)ccc21
inactive: [1] -10.7% | [2] -12.8% | [3] -10.7% | [4] -12.6% | [5] -27.2% | [6] -1.45%

CCOC(=O)C(=O)OCC
inactive: [1] 24.9% | [2] -1.05% | [3] -19.1% | [4] -3.7% | [5] 29.8% | [6] 13.8%

CC(=O)/C=C/C=C\C=C/N=C(c1ccccc1)c1ccccc1
inactive: [1] -7.5% | [2] -1.1% | [3] -2.7% | [4] 3% | [5] 26.1% | [6] -3.85%

CSc1ccc(NC(=O)Nc2cc(C)ccc2Cl)cc1
inactive: [1] -2.05% | [2] 23% | [3] 25.9% | [4] -4.05% | [5] 41.1% | [6] 19.6%

CC(C)(C)c1cc(C(c2ccc3c(c2)OCO3)N2CCOCC2)c(O)c(C(C)(C)C)c1 (stereo unspecified)
inactive: [1] 12.3% | [2] -12.3% | [3] -2.05% | [4] 14.8% | [5] 13.1% | [6] 16.9%

CNC(=O)NC(c1ccc2c(c1)OCO2)c1cc2c(cc1O)OCO2 (stereo unspecified)
inactive: [1] 10.8% | [2] -2.7% | [3] 13.9% | [4] 14.2% | [5] 19.2% | [6] 24.6%

O=C1CS(=O)(=O)C2(CCCCC2)C(=O)N1
inactive: [1] -15.1% | [2] -5.65% | [3] -12.2% | [4] -42.1% | [5] -3.2% | [6] -27.6%

Brc1ccc(-c2nnc(-c3ccc(Br)cc3)o2)cc1
inactive: [1] 14.8% | [2] -4.6% | [3] -0.8% | [4] -4.7% | [5] 0.25% | [6] 1.4%

Cc1c(O)c2ccccc2n(C)c1=O
inactive: [1] -9.45% | [2] -12.4% | [3] -15.7% | [4] -6.1% | [5] 3.85% | [6] -6.8%

CC(=O)OC1C(NC(=O)OCc2ccccc2)CC(NC(=O)OCc2ccccc2)C(O)C1O (stereo unspecified)
inactive: [1] 34.4% | [2] -12.5% | [3] 5.4% | [4] -10.1% | [5] -1.9% | [6] 4.9%

Nc1ccc(F)c(Cl)c1
inactive: [1] 0.85% | [2] -16.4% | [3] 10.7% | [4] -17.9% | [5] -4.25% | [6] 14.7%

N#Cc1cnn(-c2ccc(Br)cc2)c1N
inactive: [1] 11.4% | [2] 0.6% | [3] 3.1% | [4] -33.8% | [5] -7% | [6] 6.3%

Cc1ccc2c(c1)[nH]c(=S)n2C=C(C#N)C#N
inactive: [1] -23.6% | [2] -42.4% | [3] -1.1% | [4] 0.75% | [5] -0.55% | [6] -5.15%

Nc1ccc(S(=O)(=O)N/N=C/c2ccc(O)cc2)cc1
inactive: [1] 4.35% | [2] -21.4% | [3] 4.7% | [4] -22.1% | [5] 5.1% | [6] -11.3%

CCOC(=O)/C(=C\c1ccc[nH]1)C(=O)c1ccccc1
inactive: [1] 48% | [2] -5.9% | [3] 5% | [4] 27.6% | [5] 20.1% | [6] 9.05%

Cc1nc(C)c(N2CCN(S(=O)(=O)N(Cc3ccccc3)Cc3ccccc3)CC2)c(=O)[nH]1
inactive: [1] -22.7% | [2] -5.95% | [3] -32.3% | [4] 3.85% | [5] -5.65% | [6] 4.2%

N#CCCN(CCC#N)C(Cc1cn(CCC#N)cn1)C(=O)O (stereo unspecified)
inactive: [1] -8.5% | [2] 6.35% | [3] 4.95% | [4] -13.2% | [5] 5.35% | [6] 10.8%

CCCCCC/C=N\NC(N)=S
inactive: [1] -17.1% | [2] 14.2% | [3] 30.4% | [4] -71.1% | [5] 17.9% | [6] 28.2%

CCCc1n[nH]c(=S)n1N1C(=S)NC(C)(C)C=C1C
inactive: [1] -1.8% | [2] -2% | [3] 18.1% | [4] -10.8% | [5] 4.1% | [6] 17.2%

CC1=CCC(CC=O)C1(C)C (stereo unspecified)
inactive: [1] 9.95% | [2] -1.95% | [3] -6.3% | [4] -43.4% | [5] -6.65% | [6] -3.45%

Cc1ccc(CC(=O)C(=O)O)c([N+](=O)[O-])c1
inactive: [1] -9.7% | [2] 38.1% | [3] 4.5% | [4] -23.6% | [5] -17.9% | [6] 8.2%
